# Where “and” joins values, the source holds several entries; their conditions need not be identical. Equal values may be shown once. Inconclusive results are not listed. Entries that show only a call come without a potency. Where a structure was tested more than once in an assay, its records may differ in their call. Calls of active or inactive are those of the source. Unless noted, calls come from the whole dose curve; as a rule, active = well fitted curve in the direction sought with a large enough effect in the repeat runs; inconclusive = weak or mixed curves; inactive = no such curve, though single readings can be large; an effect the other way counts as inactive or inconclusive.
# How the values were obtained:
# [1] = qHTS assay to identify small molecule agonists of the vitamin D receptor (VDR) signaling pathway - cell viability counter screen (AID 743224); note: series mostly up to about 63 µM; nearly all actives have a fitted effect of over 50% in size
# Summary of the method: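 Cells: VDR-bla, 2,000/well, settled 4 h. Treatment: compounds in DMSO, 16 h, 37C/5% CO2. Readout: CellTiter-Glo luminescence after 30 min RT.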
# [2] = qHTS assay to identify small molecule agonists of the NFkB signaling pathway - cell viability counter screen (AID 1159515; calls by dose curve; note: series mostly up to about 61 µM; nearly all actives have a fitted effect of over 55% in size)
# Summary of the method: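 Cells are seeded (2,000 NFkB-bla ME-180 per well), rested overnight, and dosed with DMSO-dissolved compounds for 5 hr at 37 C. Viability is then read by CellTiter-Glo luminescence after 30 min at room temperature.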
# [3] = qHTS assay to identify small molecule agonists of the endoplasmic reticulum stress response signaling pathway (AID 1159516; active = well fitted activation curve with a large enough effect in the signal ratio in the repeat runs, not every such curve was filed as active; the % refers to the signal ratio)
# Summary of the method: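 Cells are seeded at 1,500 per well and incubated overnight. Compounds in DMSO are added for 5 hr at 37 C, then beta-lactamase FRET substrate for 2 hr at room temperature, and fluorescence at 460 and 530 nm is measured.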
# [4] = qHTS assay to identify small molecule agonists of the endoplasmic reticulum stress response signaling pathway - cell viability counter screen (AID 1159517; calls by dose curve;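 note: HeLa cells carrying an ER stress response element beta-lactamase reporter; series mostly up to about 61 µM; nearly all actives have a fitted effect of over 50% in size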)
# Summary of the method: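 In parallel with the ESRE reporter read, cytotoxicity was scored by CellTiter-Glo luminescence (30 min, room temperature) on HeLa ESRE-bla cells dosed for 5 hr.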
# [5] = target: Nuclear receptor ROR-gamma (Homo sapiens) (UniProt P51449); assay: qHTS assay to identify small molecule antagonists of the retinoid-related orphan receptor gamma (ROR-gamma) signaling pathway (AID 1159521; note: nearly all actives have a fitted effect of over 50% in size; note: potency is the fitted concentration of half-maximal effect)
# Summary of the method: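 RORγ antagonism is scored from reduced reporter luminescence in Tet-on CHO cells. Induction used 1 uM final doxycycline hyclate for 16 h at 37 C, following a 2 h compound exposure.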
# [6] = qHTS assay to identify small molecule agonists of the AP-1 signaling pathway - cell viability counter screen (AID 1159525; calls by dose curve; note: nearly all actives have a fitted effect of over 55% in size)
# Summary of the method: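 Same-well cytotoxicity counter screen of the Tox21 10K library in ME-180 cells. The readout is ATP-dependent luminescence after 5 h compound treatment. Data are normalised to DMSO and tetra n-octyl ammonium bromide controls.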
# [7] = qHTS assay to identify small molecule agonists of the AP-1 signaling pathway (AID 1159526; calls by dose curve)
# [8] = target: Retinoic acid receptor RXR-alpha (Homo sapiens) (UniProt P19793); assay: qHTS assay to identify small molecule agonists of the RXR signaling pathway (AID 1159527; calls by dose curve; note: nearly all actives have a fitted effect of over 35% in size)
# Retinoic acid receptor RXR-alpha (Homo sapiens), sequence (P19793 whole entry, looked up): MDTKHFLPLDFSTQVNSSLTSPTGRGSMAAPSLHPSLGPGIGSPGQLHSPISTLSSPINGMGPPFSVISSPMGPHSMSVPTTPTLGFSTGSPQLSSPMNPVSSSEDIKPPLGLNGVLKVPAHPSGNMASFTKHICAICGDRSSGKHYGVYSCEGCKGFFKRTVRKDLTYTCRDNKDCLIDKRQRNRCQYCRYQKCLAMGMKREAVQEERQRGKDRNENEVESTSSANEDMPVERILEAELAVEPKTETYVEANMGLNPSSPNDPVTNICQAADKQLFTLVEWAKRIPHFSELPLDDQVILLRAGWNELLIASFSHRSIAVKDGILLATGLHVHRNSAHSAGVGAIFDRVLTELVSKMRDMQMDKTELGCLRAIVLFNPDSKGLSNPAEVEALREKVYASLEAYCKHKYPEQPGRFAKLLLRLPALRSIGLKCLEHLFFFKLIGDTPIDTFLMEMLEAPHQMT
# Summary of the method: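 qHTS of the Tox21 10K library in GeneBLAzer RXR-alpha HEK 293T cells carrying a beta-lactamase reporter […]; 16 hr treatment, 9-cis retinoic acid as agonist control, FRET read-out.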
# [9] = qHTS assay to identify small molecule antagonists of the retinoid acid receptor (RAR) signaling pathway - cell viability counter screen (AID 1159551); note: nearly all actives have a fitted effect of over 35% in size; note: potency is the fitted concentration of half-maximal effect
# Summary of the method: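 Cells (C3RL4) are plated, incubated overnight, dosed with compound in DMSO, then given retinol at 1 uM final. After 6 h at 37 C, CellTiter-Glo is added and luminescence read following 30 min at room temperature.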
# [10] = qHTS assay to identify small molecule antagonists of the vitamin D receptor (VDR) signaling pathway - cell viability counter screen (AID 743225); note: nearly all actives have a fitted effect of over 50% in size
# Summary of the method: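 Cells (VDR-UAS-bla HEK 293T) are plated, rested 4 h at 37C, dosed with compound and 3 nM final 1-alpha,25-dihydroxy vitamin D3, and incubated 16 h. Viability is taken from CellTiter-Glo luminescence in the reporter wells.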
# [11] = qHTS assay to identify small molecule agonists of the RXR signaling pathway - cell viability counter screen (AID 1159529)
# Summary of the method: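 Cell viability is measured by CellTiter-Glo luminescence, 30 min at room temperature, in wells already read for beta-lactamase. Engineered HEK 293T cells (RXR-alpha-UAS-bla) are dosed 16 hr at 37 C. Tetraoctyl ammonium bromide serves as positive control.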
# [12] = qHTS assay to identify small molecule antagonists of the retinoic acid receptor (RAR) signaling pathway (AID 1159552; note: nearly all actives have a fitted effect of over 50% in size; note: potency is the fitted concentration of half-maximal effect)
# Summary of the method: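 Quantitative HTS in C3RL4 RARE-luciferase reporter cells. Compounds were added with 1 uM (final) retinol; luminescence was read after 6 hr.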
# [13] = qHTS assay to identify small molecule agonists of the retinoic acid receptor (RAR) signaling pathway (AID 1159553); note: potency is the fitted concentration of half-maximal effect
# Summary of the method: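 Seed C3RL4 reporter cells at 1,000 per well and incubate overnight at 37 C. Add compounds in DMSO, incubate 6 hr. Add luciferase reagent, wait 30 min at room temperature, read luminescence.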
# [14] = qHTS assay to identify small molecule antagonists of the retinoid-related orphan receptor gamma (ROR-gamma) signaling pathway - cell viability counter screen (AID 1159520); note: nearly all actives have a fitted effect of over 50% in size; note: potency is the fitted concentration of half-maximal effect
# Summary of the method: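 Tet-on ROR gamma CHO cells were given compounds for 2 hr, then doxycycline hyclate at 1 uM final, and incubated 16 hr at 37 C. Viability was measured as ATP content by CellTiter-Glo luminescence.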
# [15] = qHTS assay to identify small molecule antagonists of the estrogen related receptor (ERR) signaling pathway - cell viability counter screen (AID 1224818); note: series mostly up to about 46 µM
# Summary of the method: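 ERR cells, 2,000/well; 6 h settle at 37 C/5% CO2; compound pin transfer (DMSO); 17.5 h at 37 C; CellTiter-Fluor, 30 min, fluorescence read.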
# [16] = qHTS assay to identify small molecule antagonists of the estrogen related receptor (ERR) signaling pathway (AID 1224819)
# Summary of the method: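 qHTS in ERR cells, 2,000/well, 1536 format. Cpd (DMSO) added after 6 h settle, 18 h 37 C. One-Glo luminescence, 30 min RT.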
# [17] = qHTS assay to identify small molecule agonists of the estrogen related receptor (ERR) signaling pathway (AID 1224820)
# Summary of the method: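 After 6 h plating (2,000 cells/well) and 18 h compound treatment at 37 C, ERR cells were lysed with One-Glo and luminescence read after 30 min at room temperature.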
# [18] = test system: estrogen-related receptor alpha (ERRalpha) with PGC-1alpha coactivator, human; assay: qHTS assay to identify small molecule antagonists of the estrogen related receptor signaling pathway with the pleiotropic PPARgamma coactivator (PGC) (AID 1224821; calls by dose curve)
# Summary of the method: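 Luminescence from One-Glo luciferase reagent (30 min, room temperature) measured after 18 h compound treatment at 37 °C. Cells carry the PGC/ERR reporter and were seeded 6 h prior to dosing.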
# [19] = qHTS assay to identify small molecule antagonists of the estrogen related receptor signaling pathway with the pleiotropic PPARgamma coactivator (PGC) cell viability counter screen (AID 1224822;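 note: series mostly up to about 46 µM; viability read after 17.5 h compound exposure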)
# Summary of the method: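 Multiplexed viability counter screen run in PGC/ERR cells treated with compounds for 17.5 h at 37 C; live-cell protease signal measured by CellTiter-Fluor fluorescence.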
Structure (SMILES),Potency [1],outcome [2],outcome [3],Potency [4],Potency [5],Potency [6],Potency [7],Potency [8],Potency [9],Potency [10],Potency [11],Potency [12],Potency [13],Potency [14],outcome [15],Potency [16],Potency [17],Potency [18],outcome [19],"activity change, negative = cytotoxicity [4]"
CC(C)n1c(/C=C/[C@@H](O)C[C@@H](O)CC(=O)O)c(-c2ccc(F)cc2)c2ccccc21,inactive,inactive,inactive,inactive,486 nM (active) and 168 nM (active),inactive,inactive,inactive,inactive,,,,,,,,,,,
O=[N+]([O-])c1cc(N(CCO)CCO)ccc1NCCO,inactive,inactive,,inactive,,inactive,inactive,inactive,48.5 µM (active) and 48.6 µM (active),inactive,inactive,30.6 µM (active),inactive,,,,,,,
O=C1N=C(O)CN1/N=C/c1ccc(-c2ccc([N+](=O)[O-])cc2)o1,inactive,inactive,inactive,,inactive,inactive,inactive,,inactive,,inactive,,,inactive,,,,,,
Oc1ccc2ccccc2c1,inactive,inactive,,,inactive,inactive,inactive,inactive,inactive,inactive,inactive,inactive,inactive,,,,,,,
CC1=CC[C@H]2C[C@@H]1C2(C)C,inactive,inactive,inactive,,inactive,inactive,inactive,inactive,inactive,inactive,inactive,inactive,inactive,inactive,,,,,,
O=Nc1ccc(O)cc1,inactive,inactive,,,inactive,inactive,inactive,inactive,inactive,inactive,inactive,inactive,inactive,inactive,,,,,,
CC#C[C@]1(O)CC[C@H]2[C@@H]3CCC4=CC(=O)CCC4=C3[C@@H](c3ccc(N(C)C)cc3)C[C@@]21C,inactive,inactive,inactive,inactive,30.6 µM (active) and 26.6 µM (active),inactive,inactive,,inactive,inactive,inactive,27.3 µM (active) and 26.6 µM (active),,inactive,inactive,22 µM (active),inactive,21.1 µM (active),,
C=C(C#N)C(=O)OCC,inactive,inactive,,,inactive,inactive,inactive,inactive,inactive,inactive,inactive,inactive,inactive,inactive,,,,,,
O=[N+]([O-])C(CO)(CO)CO,inactive,inactive,inactive,inactive,inactive,inactive,inactive,inactive,inactive,,inactive,inactive,inactive,inactive,,,,,,
OCCOCCOCCOCCO,inactive,inactive,inactive,inactive,inactive,inactive,inactive,inactive,inactive,,inactive,,,inactive,,,,,,
CN(CCOc1ccc(CC2SC(=O)NC2=O)cc1)c1ccccn1 (stereo not drawn),,inactive,inactive,,inactive,inactive,inactive,,inactive,,inactive,,,inactive,,,,,,
CCOC(=O)/C=C\C(=O)OCC,inactive,inactive,,inactive,inactive,inactive,inactive,inactive,inactive,inactive,inactive,inactive,inactive,inactive,,,,,,
COC(=O)Nc1nc2ccc(Sc3ccccc3)cc2[nH]1,inactive,inactive,,inactive,54.5 µM (active) and inactive,inactive,inactive,,inactive,inactive,inactive,inactive,,26.6 µM (active),,,,,,
C=C(C)C(=O)OCCC[Si](OC)(OC)OC,inactive,inactive,,inactive,inactive,inactive,inactive,inactive,inactive,inactive,inactive,inactive,inactive,inactive,,,,,,
CC(C)(CO)COC(=O)C(C)(C)CO,inactive,inactive,,inactive,,inactive,inactive,inactive,inactive,inactive,inactive,inactive,inactive,inactive,,,,,,
CS(=O)(=O)Nc1ccc([N+](=O)[O-])cc1Oc1ccccc1,inactive,inactive,inactive,inactive,,inactive,inactive,inactive,inactive,,inactive,,,inactive,,,inactive,,inactive,
CCCCC(CC)COC(C)=O (stereo not drawn),inactive,inactive,inactive,,inactive,inactive,inactive,inactive,inactive,inactive,inactive,inactive,inactive,inactive,,,,,,
CC(C)(C)C(=O)C1C(=O)c2ccccc2C1=O,inactive,inactive,inactive,,17.1 µM (active) and 30.6 µM (active),inactive,inactive,inactive,inactive,,inactive,inactive,inactive,,,,,,,

Structure (SMILES),Potency [1],outcome [2],outcome [3],Potency [4],Potency [5],Potency [6],Potency [7],Potency [8],Potency [9],Potency [10],Potency [11],Potency [12],Potency [13],Potency [14],outcome [15],Potency [16],Potency [17],Potency [18],outcome [19],"activity change, negative = cytotoxicity [4]"
C[C@@H](O)[C@H]1C(=O)N2C(C(=O)O)=C(S[C@@H]3CN[C@H](C(=O)N(C)C)C3)[C@H](C)[C@H]12,inactive,inactive,inactive,inactive,inactive,inactive,inactive,inactive,inactive,,inactive,inactive,inactive,inactive,,,,,,
Oc1ccc2ccccc2c1N=Nc1ccccc1,inactive,inactive,,inactive,inactive,inactive,,inactive,inactive,inactive,,inactive,12.2 µM (active),inactive,,,,,,
CC1(C)O[C@@H]2C[C@H]3[C@@H]4C[C@H](F)C5=CC(=O)CC[C@]5(C)[C@H]4[C@@H](O)C[C@]3(C)[C@]2(C(=O)CO)O1,inactive,inactive,inactive,inactive,inactive,inactive,inactive,inactive,inactive,inactive,inactive,inactive,inactive,inactive,,,,,,
OC[C@@H](O)[C@@H](O)[C@H](O)[C@@H](O)CO,inactive,inactive,,,inactive,inactive,inactive,inactive,inactive,inactive,inactive,inactive,inactive,inactive,,,,,,
NCCNCCNCCNCCN,inactive,inactive,,,inactive,inactive,inactive,inactive,inactive,inactive,inactive,,,inactive,,,,,,18.7% [at 6.95 µM] (inactive)
O=C1CCCCC1,inactive,inactive,,inactive,inactive,inactive,inactive,inactive,inactive,inactive,inactive,,,inactive,,,,,,
OCC1CCCO1 (stereo not drawn),inactive,inactive,,,inactive,inactive,inactive,,inactive,inactive,inactive,inactive,inactive,inactive,,,,,,
O=C1O[C@H](CO)[C@@H](O)[C@H](O)[C@H]1O,inactive,inactive,inactive,inactive,inactive,inactive,inactive,inactive,inactive,inactive,inactive,inactive,inactive,inactive,,,,,,
O=S(=O)(Oc1ccc(Cl)cc1Cl)c1ccccc1,inactive,inactive,inactive,inactive,inactive,inactive,inactive,,inactive,,inactive,inactive,68.6 µM (active),inactive,,,,,,
O=C(Cl)c1c(Cl)c(Cl)c(C(=O)Cl)c(Cl)c1Cl,inactive,inactive,inactive,,inactive,inactive,inactive,inactive,inactive,inactive,inactive,inactive,inactive,inactive,,,,,,
CCCCCCC(C)(C)S,inactive,inactive,inactive,inactive,inactive,inactive,inactive,inactive,inactive,inactive,inactive,inactive,inactive,inactive,,,,,,
Clc1ccc(Cl)c(Cl)c1Cl,inactive,inactive,inactive,inactive,inactive,inactive,inactive,,inactive,inactive,inactive,,,inactive,,,,,,
Oc1ccc(OCc2ccccc2)cc1,inactive,inactive,inactive,inactive,inactive,inactive,inactive,inactive,inactive,inactive,inactive,inactive,4.24 µM (active) and inactive,inactive,,,,,,
C[C@@H]1O[C@@H](OC[C@H]2O[C@@H](Oc3c(-c4ccc(O)c(O)c4)oc4cc(O)cc(O)c4c3=O)[C@H](O)[C@@H](O)[C@@H]2O)[C@H](O)[C@H](O)[C@H]1O,inactive,inactive,,,inactive,inactive,inactive,inactive,inactive,,inactive,inactive,inactive,inactive,,,,,,
CCCCCCCCCC(=O)O,inactive,inactive,inactive,inactive,inactive,inactive,inactive,,inactive,,inactive,inactive,inactive,inactive,,,,,,
CC1COc2ccccc2N1C(=O)C(Cl)Cl (stereo not drawn),inactive,inactive,,inactive,61 µM (active) and 48.5 µM (active),inactive,inactive,,inactive,,inactive,,,inactive,,,,,,
CC1=C(CC(=O)O)c2cc(F)ccc2/C1=C\c1ccc(S(C)=O)cc1 (stereo not drawn),inactive,inactive,inactive,inactive,inactive,inactive,inactive,,inactive,,inactive,,,inactive,inactive,,,,inactive,
Nc1nc2ncc(CNc3ccc(C(=O)N[C@@H](CCC(=O)O)C(=O)O)cc3)nc2c(=O)[nH]1,inactive,inactive,inactive,,inactive,inactive,inactive,inactive,inactive,inactive,inactive,inactive,inactive,inactive,,,,,,
